Compounds with a hit are over-represented: about 4.7% of the library has one in this group of screens.
ADAM10 inh – ADAM10 inhibition, QFRET primary screen; recombinant ADAM10, EDANS/DABCYL FRET peptide cleavage, 3 h; inhibition, % at 7 µM; hit rate 0.62% among 370,000;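 active = inhibition above a per-campaign cutoff equal to the mean of compounds falling between control-based bounds plus 3 SD, cut at about 20% in these data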;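 note: 0% = DMSO wells while the 100% control is not disclosed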
Pemphigus Ab inh – human desmoglein-3 autoantibody binding inhibition; hit rate 0.48% among 310,000; binding (percent of control), % at 10 µM; DSG3-coupled beads, scFv-anti-DSG3-GFP binding, flow cytometry; stronger effect = lower value; P32926;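 active = binding more than 3 SD below its plate's average and above zero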;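 note: hits lower antibody fragment binding to DSG3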
Target sequence (P32926 whole entry, looked up, the tested form may be a part): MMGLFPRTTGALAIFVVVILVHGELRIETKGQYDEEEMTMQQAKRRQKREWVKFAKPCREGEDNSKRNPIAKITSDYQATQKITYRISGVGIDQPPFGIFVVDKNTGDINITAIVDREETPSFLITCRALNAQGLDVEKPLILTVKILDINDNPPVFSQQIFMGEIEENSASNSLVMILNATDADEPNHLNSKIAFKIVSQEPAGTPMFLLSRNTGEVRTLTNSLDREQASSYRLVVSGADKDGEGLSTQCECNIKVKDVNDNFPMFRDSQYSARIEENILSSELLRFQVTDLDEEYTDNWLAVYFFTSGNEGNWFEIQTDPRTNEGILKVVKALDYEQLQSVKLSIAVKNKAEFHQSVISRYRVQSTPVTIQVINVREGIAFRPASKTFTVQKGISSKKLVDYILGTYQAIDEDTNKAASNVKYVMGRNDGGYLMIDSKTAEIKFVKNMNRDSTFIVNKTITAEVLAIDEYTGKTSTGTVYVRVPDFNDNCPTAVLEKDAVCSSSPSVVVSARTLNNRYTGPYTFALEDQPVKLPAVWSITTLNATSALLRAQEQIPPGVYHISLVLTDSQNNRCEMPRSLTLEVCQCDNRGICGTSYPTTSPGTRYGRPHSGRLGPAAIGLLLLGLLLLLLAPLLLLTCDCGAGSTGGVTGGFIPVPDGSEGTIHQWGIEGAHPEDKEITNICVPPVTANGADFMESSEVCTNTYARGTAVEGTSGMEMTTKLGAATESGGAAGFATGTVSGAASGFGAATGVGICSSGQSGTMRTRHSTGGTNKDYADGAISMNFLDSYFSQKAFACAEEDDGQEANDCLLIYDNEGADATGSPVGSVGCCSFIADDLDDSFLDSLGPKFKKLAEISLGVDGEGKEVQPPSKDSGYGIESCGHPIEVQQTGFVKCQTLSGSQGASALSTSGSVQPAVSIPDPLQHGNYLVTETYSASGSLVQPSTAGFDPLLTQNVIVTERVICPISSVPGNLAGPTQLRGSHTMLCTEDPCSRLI
rCAG binder – r(CAG) repeat RNA binding; AID 651821; TO-PRO-1 dye displacement fluorescence; hit rate 1.3% among 370,000; inhibition, % at 3 µM;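 active = inhibition above the plate cutoff, the mean of all test compounds on that plate plus 3 SD, cut at about 35% in these data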;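 note: 0% = DMSO alone and 100% = 100 µM mitoxantrone as full dye displacement; higher means more dye released from RNA so lower well fluorescence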
KLK7 zymogen act – proKLK7 (human) activation, primary screen | activation, % at 7 µM | P49862 | purified proKLK7, EDANS-DABCYL substrate fluorescence; 100% is mature enzyme control, 0% vehicle | hit rate 0.9% among 370,000;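 active = activation above the mean of all tested compounds plus 3 SD, computed per campaign excluding outliers beyond control limits, cut at about 13% in these data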
ADAM17 inh – ADAM17 inhibition, QFRET primary screen | inhibition, % at 6.95 µM | recombinant ADAM17, EDANS/DABCYL FRET peptide cleavage | hit rate 0.83% among 370,000;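 active = inhibition above the mean of compounds lying between control limits plus 3 SD, set per campaign, cut at about 8.5% in these data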;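 note: 0% = DMSO-only wells as the low control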
MPTP block – permeability transition pore inhibition; isolated mouse mitochondria, Ca2+ swelling absorbance, 30 min; inhibition, % at 10 µM; hit rate 1.4% among 360,000;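 active = inhibition of 50% or more, scaled per plate between neutral and stimulator controls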;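 note: 0% = DMSO wells given calcium and 100% = 1 mM EGTA wells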
Rh123 counter – mitochondrial membrane potential, counter-screen; shares compounds with MPTP block; isolated mitochondria, Rhodamine 123 fluorescence; inhibition, % at 10 µM; hit rate 78% among 5,000; AID 624504; in the data active = inhibition above about 22%;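 note: 0% = DMSO vehicle and 100% = positive control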
MPTP abs DR – dose response confirmation of mitochondrial permeability transition pore inhibitors; shares compounds with MPTP block; isolated mitochondria swelling, absorbance; IC50, µM; hit rate 58% among 780; in the data active = IC50 below about 20 µM
MPTP cs DR – active in counter-screen for permeability transition pore inhibitors; shares compounds with MPTP block; isolated mitochondria counterscreen, fluorescence read-out; IC50, µM; hit rate 49% among 780; AID 651564; in the data active = IC50 below about 80 µM
The depositor's hits bear a star; i = inactive; x = no result shown.

SMILES	ADAM10 inh	Pemphigus Ab inh	rCAG binder	KLK7 zymogen act	ADAM17 inh	MPTP block	Rh123 counter	others
C[n+]1ccc(/C=N/Nc2nc(Cl)c(C#N)c(Cl)c2Cl)cc1	-1.1	112.8	2.0	-0.1	-1.2	103.3*	75.9*
C[C@H]1c2cccc(O)c2C(=O)C2C(=O)C3(O)C(=O)C(C(N)=O)C(=O)[C@@H](N(C)C)[C@@H]3[C@@H](O)[C@@H]21 (stereo partly drawn)	-7.1	94.7	8.8	-3.0	-1.3	89.7*	5.4
COC(C[C@@H]1O[C@@H]1[C@H](O)[C@@H](C)OCc1ccccc1)OC	-0.8	95.2	-3.1	0.8	-3.2	1.1	x
Cc1nnsc1C(=O)N/N=C/c1ccc2ccccc2c1O	-5.3	100.4	4.3	-0.9	-6.7	56.2*	55.8*
CCCCOc1ccc(C(=O)Nc2ccc(N3CCN(C)CC3)cc2)cc1	-1.1	102.9	-9.6	-1.6	-2.6	89.5*	-8.4	MPTP abs DR=i;MPTP cs DR=>80
CN(C)c1ncnc2c1ncn2[C@H]1CN(Cc2ccc(-c3ccccc3)cc2)C[C@@H](CO)O1	0.1	x	3.8	-0.4	-0.7	0.3	x
Cc1ccc(S(=O)(=O)N2CCN(c3ncnc4sccc34)CC2)cc1C	-3.1	99.1	1.9	-0.9	-6.6	89.6*	93.6*
O=C(Nc1ccc([N+](=O)[O-])cc1)NN1CCCCCC1	-9.2	96.4	1.5	0.1	-2.1	102.5*	86.7*
CN(C)c1ccc(N=Nc2nc3ccccc3n2C)cc1	12.0	90.3	1.1	0.2	2.3	66.2*	-32.4
CN(Cc1ccccc1)C(=O)[C@@H]1CCCN1C(=O)[C@@H]1CCCN1C(=O)c1cccs1	-11.1	x	0.9	-0.4	-5.0	-1.0	x
CCOC(=O)c1cc([N+](=O)[O-])sc1NC(=O)c1ccc(S(=O)(=O)N2CC3(C)CC2CC(C)(C)C3)cc1 (stereo not drawn)	2.9	91.9	1.6	-0.9	-5.7	91.4*	4.4	MPTP abs DR=2.38*;MPTP cs DR=<2.5*
CCN(CC)c1ccc(/C=N/NC(=O)OC)c(O)c1	-10.9	109.0	-1.5	-4.3	-5.5	0.8	x
O=c1cc(N2CCN(c3cccc(C(F)(F)F)c3)CC2)[nH]c(=O)n1-c1ccccc1	9.3	x	x	x	0.1	x	x
COc1ccc(NS(=O)(=O)c2ccc(NN=Cc3ccc(C(=O)O)cc3)c([N+](=O)[O-])c2)cc1	-13.8	x	5.6	0.2	-0.3	x	x
O=C1NC(=S)SC1=Cc1ccc(Cl)cc1	5.1	90.4	32.1	-0.2	-1.1	94.6*	78.8*
COC(=O)[C@]12CCCCC=C1N(Cc1ccccc1)C(=O)[C@H](CC(=O)NCc1cccc(C(F)(F)F)c1)C2	5.1	x	1.1	-0.6	1.5	0.4	x
CCc1ccccc1NC(=O)c1cc(-c2cccc(O)c2)on1	-3.5	72.9	6.3	-0.5	3.6	102.3*	5.5	MPTP abs DR=2.09*;MPTP cs DR=>80
O=c1[nH]c2ccccc2nc1-c1ccccc1	i	100.1	-5.9	1.0	-186.7	-0.1	x
CCSc1ccc2c(c1)N(CCCN1CCN(C)CC1)c1ccccc1S2	-10.4	127.5	-0.7	-0.3	-8.0	95.7*	-20.0
O=C(NCc1ccc(Cl)cc1)Nc1ccc(F)cc1	11.9	102.7	-0.3	-0.2	0.1	5.0	x
O=C1NC(=S)SC1=Cc1ccccc1Br	1.8	95.6	24.9	0.1	0.6	94.2*	73.5*
Cc1cc(C(=O)NCc2cc(F)cc3c2OCOC3)nn1C	-0.3	x	2.4	0.0	-0.8	0.4	x
O=C1C=C(NC(=O)Nc2ccc(Cl)c(Cl)c2)CCC1	2.6	102.0	5.8	0.5	-3.2	91.3*	97.9*
Cc1ccc(NC(=O)Cc2cccs2)cc1Cl	7.0	92.8	0.4	0.3	-2.3	9.3	x
COC(=O)c1ccc(NC(=S)NCCc2cccc(C)c2)cc1	12.8	84.1	1.6	0.3	0.3	87.7*	90.8*

Compound activity (PubChem BioAssay)
